Potency and affinity values are given separately. Active and inactive are the calls of the source. How the calls were made is not given here.
Assay: cell based cytopathic effect inhibition, veev tc 83 strain, confirmatory screen (AID 624284)
Conditions: VEEV TC-83 infected cells; at 25 µM (top of the series)

**Q.** For `CCN1CCN(Cc2nc3cc([N+](=O)[O-])ccc3c(=O)n2-c2ccccc2)CC1`, which “inhibition” value is on record?
**A.** 3.1% (inactive)

**Q.** With `CCN1CCN(Cc2nc3ccc([N+](=O)[O-])cc3c(=O)[nH]2)CC1` as the molecule, how does the inhibition read?
**A.** -1%

**Q.** Which “inhibition” value does the source give for `CCN1CCN(Cc2nc3ccc([N+](=O)[O-])cc3c(=O)n2C(C)C)CC1` here?
**A.** -1% (inactive)

**Q.** For `CCN1CCN(Cc2nc3ccc(C(N)=O)cc3c(=O)n2-c2ccccc2)CC1`, which “inhibition” value is on record?
**A.** -2.53% (inactive)

**Q.** With `CCN1CCN(Cc2nc3cccc([N+](=O)[O-])c3c(=O)n2-c2ccccc2)CC1` as the molecule, how does the “inhibition” value read?
**A.** -2.17% (inactive)

**Q.** With `NS(=O)(=O)c1ccc(-n2c(-c3ccccc3)nc3ccc(Br)cc3c2=O)cc1` as the molecule, how does the “inhibition” value read?
**A.** 10.7% (inactive)

**Q.** Which “inhibition” value does the source give for `CCN1CCN(Cc2nc3ccc(C(=O)N(C)C)cc3c(=O)n2-c2ccccc2)CC1` here?
**A.** 3.63% (inactive)

Source: PubChem BioAssay AID624284 (Southern Research Specialized Biocontainment Screening …, 2012)
